Laboratory results from PubChem BioAssay (EPA / NIEHS).
Records with an inconclusive call do not appear. Activity calls are given as the source filed them. Rule for the calls, unless noted: active = hit-call score of the fitted dose curve at least 0.9, where 1 is the maximum; inconclusive = response in the unintended direction; inactive = score below 0.9.

Target: Nucleoli Translocation, AR (gene 367) (UniProt P10275)
Experiment: UPITT_HCI_U2OS_AR_TIF2_Nucleoli_Agonist: University of Pittsburgh U2OS Androgen Receptor-Transcriptional Intermediary Factor 2 (AR-TIF2) Agonism High Content Imaging Assay for Nucleoli Translocation (AID 2283998)
Details: not given
Outline: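 Readout is red (AR-RFP) fluorescence localized to nucleoli, measured by high-content imaging and analysed for increase relative to DMSO. Compound series spanned 0.195 to 50 uM final in 0.5% DMSO.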

Chain of Nucleoli Translocation, AR (gene 367) (P10275 whole entry, looked up): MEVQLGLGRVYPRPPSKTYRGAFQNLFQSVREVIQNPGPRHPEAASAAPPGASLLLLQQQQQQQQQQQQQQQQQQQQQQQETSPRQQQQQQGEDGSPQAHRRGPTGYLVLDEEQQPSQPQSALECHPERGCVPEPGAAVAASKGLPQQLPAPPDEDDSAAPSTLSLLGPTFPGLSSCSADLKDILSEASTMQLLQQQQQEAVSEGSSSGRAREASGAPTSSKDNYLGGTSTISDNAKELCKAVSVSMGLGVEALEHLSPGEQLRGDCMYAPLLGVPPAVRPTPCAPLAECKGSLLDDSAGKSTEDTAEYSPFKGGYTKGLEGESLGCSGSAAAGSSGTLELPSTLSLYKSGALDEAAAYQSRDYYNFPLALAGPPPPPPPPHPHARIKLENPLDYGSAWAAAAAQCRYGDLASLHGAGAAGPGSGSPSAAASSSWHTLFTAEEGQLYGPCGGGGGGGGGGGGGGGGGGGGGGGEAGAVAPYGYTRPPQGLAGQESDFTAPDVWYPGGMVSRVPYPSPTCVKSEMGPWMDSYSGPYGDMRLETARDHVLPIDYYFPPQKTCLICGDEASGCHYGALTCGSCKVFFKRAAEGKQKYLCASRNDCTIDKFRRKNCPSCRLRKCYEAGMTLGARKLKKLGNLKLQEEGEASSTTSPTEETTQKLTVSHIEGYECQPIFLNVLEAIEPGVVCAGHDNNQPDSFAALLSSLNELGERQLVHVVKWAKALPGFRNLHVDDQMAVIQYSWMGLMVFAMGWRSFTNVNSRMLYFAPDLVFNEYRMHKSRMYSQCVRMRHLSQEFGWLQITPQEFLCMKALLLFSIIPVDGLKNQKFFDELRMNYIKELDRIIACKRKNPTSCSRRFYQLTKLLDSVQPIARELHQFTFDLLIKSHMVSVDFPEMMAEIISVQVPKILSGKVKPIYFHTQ

Compound	outcome	AC50
CCCCCC(=O)O	inactive	–
COc1cc(-c2nc(NC(=O)c3cc4cc(C)cc(C)c4n3CC(=O)O)sc2CCC2CCCCC2)c(OC)cc1Cl	inactive	–
Cc1ccc(C)c(O)c1C	inactive	–
CCOc1ccc2c(c1)C(C)=CC(C)(C)N2	inactive	–
CC(C)(C)c1cc(O)c(C(C)(C)C)cc1O	inactive	–
Cc1ccc(N(C)C)cc1	inactive	–
COCCOCCOC	inactive	–
COc1cc(/C=C/C(=O)CC(=O)/C=C/c2ccc(O)c(OC)c2)ccc1O	inactive	–
Cc1cccc(C)c1O	inactive	–
Cc1nc(-c2ccc3c(c2)CCN(CCC2CCC(NC(=O)/C=C/c4ccc(F)cc4)CC2)CC3)no1 (centres undefined)	inactive	–
COc1cc(C=O)ccc1O	inactive	–
Cc1ccccc1Cl	inactive	–
O=C(O)Cc1ccccc1Nc1c(Cl)cccc1Cl	inactive	–
CNC(=O)[C@H]1O[C@@H](n2cnc3c(NCc4cc(Cl)ccc4OCc4cc(C)no4)ncnc32)[C@H](O)[C@@H]1N	inactive	–
COc1ccc(S(=O)(=O)N2C(=O)[C@@](c3ccccc3OC)(N3C[C@H](O)C[C@H]3C(=O)N(C)C)c3cc(Cl)ccc32)c(OC)c1	inactive	–
CC(=O)Oc1ccccc1C(=O)O	inactive	–
COc1ccc2c(c1)c(CC(=O)O)c(C)n2C(=O)c1ccc(Cl)cc1	inactive	–
Cc1ccc(C)c(C)c1	inactive	–
CN[C@H]1CC[C@@H](c2ccc(Cl)c(Cl)c2)c2ccc(S(N)(=O)=O)cc21	–	12.8 µM (active)

Target: Ratio of Nucleoli Translocation and Cytoplasm, AR (gene 367) (UniProt P10275)
Sequence (P10275 whole entry, looked up): as above
Experiment: UPITT_HCI_U2OS_AR_TIF2_Nucleoli_Cytoplasm_Ratio_Antagonist: University of Pittsburgh U2OS Androgen Receptor-Transcriptional Intermediary Factor 2 (AR-TIF2) Antagonism High Content Imaging Assay for Ratio of Nucleoli Translocation and Cytoplasm (AID 2283999);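 note: antagonists lower the DHT-driven ratio of nucleolar to cytoplasmic red signal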
Details: not given
Outline: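 U2OS cells expressing RFP-tagged human AR and GFP-tagged TIF2; compounds tested at 20 uM final (0.2% DMSO) in primary screen, 0.195–50 uM (0.5% DMSO) for concentration response. Readout: nucleolar-to-cytoplasmic red fluorescence ratio by high-content imaging, fitted relative to DHT.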

Compound	outcome	AC50
COc1cc(-c2nc(NC(=O)c3cc4cc(C)cc(C)c4n3CC(=O)O)sc2CCC2CCCCC2)c(OC)cc1Cl	inactive	–
Cc1cccc([N+](=O)[O-])c1C	inactive	–
Cc1ccc(C)c(O)c1C	inactive	–
Cc1cc(NC(=O)C(=O)O)cc(C)c1Oc1ccc(O)c2c1CCC2	inactive	–
CCOc1ccc2c(c1)C(C)=CC(C)(C)N2	inactive	–
Cc1ccc(N(C)C)cc1	inactive	–
COc1cc(/C=C/C(=O)CC(=O)/C=C/c2ccc(O)c(OC)c2)ccc1O	–	5.79 µM (active)
COc1ccc(C)cc1N	inactive	–
Cc1cccc(C)c1O	inactive	–
Cc1nc(-c2ccc3c(c2)CCN(CCC2CCC(NC(=O)/C=C/c4ccc(F)cc4)CC2)CC3)no1 (centres undefined)	inactive	–
COc1cc(C=O)ccc1O	inactive	–
O=C(O)Cc1ccccc1Nc1c(Cl)cccc1Cl	inactive	–
CNC(=O)[C@H]1O[C@@H](n2cnc3c(NCc4cc(Cl)ccc4OCc4cc(C)no4)ncnc32)[C@H](O)[C@@H]1N	inactive	–
COc1ccc(S(=O)(=O)N2C(=O)[C@@](c3ccccc3OC)(N3C[C@H](O)C[C@H]3C(=O)N(C)C)c3cc(Cl)ccc32)c(OC)c1	inactive	–
COc1ccc2c(c1)c(CC(=O)O)c(C)n2C(=O)c1ccc(Cl)cc1	inactive	–
Cc1ccc(C)c(C)c1	inactive	–
CN[C@H]1CC[C@@H](c2ccc(Cl)c(Cl)c2)c2ccc(S(N)(=O)=O)cc21	inactive	–

Target: Ratio of Nucleoli Translocation and Cytoplasm, AR (gene 367) (UniProt P10275)
Experiment: UPITT_HCI_U2OS_AR_TIF2_Nucleoli_Cytoplasm_Ratio_Agonist: University of Pittsburgh U2OS Androgen Receptor-Transcriptional Intermediary Factor 2 (AR-TIF2) Agonism High Content Imaging Assay for Ratio of Nucleoli Translocation and Cytoplasm (AID 2284000);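 note: hits raise the red nucleolar to cytoplasm ratio above vehicle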
Details: not given
Outline: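 Read-out first: nucleolar-to-cytoplasm ratio of red (AR-RFP) signal, quantified by high-content imaging in U2OS cells co-expressing TIF2-GFP. Activity is scored as signal increase over DMSO. Single-point screening used 20 uM final (0.2% DMSO).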

Compound	outcome
COc1cc(-c2nc(NC(=O)c3cc4cc(C)cc(C)c4n3CC(=O)O)sc2CCC2CCCCC2)c(OC)cc1Cl	inactive
Cc1cccc([N+](=O)[O-])c1C	inactive
CCCCCCCCCCC	inactive
Cc1ccc(C)c(O)c1C	inactive
Cc1cc(NC(=O)C(=O)O)cc(C)c1Oc1ccc(O)c2c1CCC2	inactive
CCOc1ccc2c(c1)C(C)=CC(C)(C)N2	inactive
CC(C)(C)c1cc(O)c(C(C)(C)C)cc1O	inactive
Cc1ccc(N(C)C)cc1	inactive
COCCOCCOC	inactive
COc1cc(/C=C/C(=O)CC(=O)/C=C/c2ccc(O)c(OC)c2)ccc1O	inactive
Cc1nc(-c2ccc3c(c2)CCN(CCC2CCC(NC(=O)/C=C/c4ccc(F)cc4)CC2)CC3)no1 (centres undefined)	inactive
Cc1cccc(Nc2cc(Cl)nc(SCC(=O)O)n2)c1C	inactive
O=C(O)Cc1ccccc1Nc1c(Cl)cccc1Cl	inactive
CNC(=O)[C@H]1O[C@@H](n2cnc3c(NCc4cc(Cl)ccc4OCc4cc(C)no4)ncnc32)[C@H](O)[C@@H]1N	inactive
COc1ccc(S(=O)(=O)N2C(=O)[C@@](c3ccccc3OC)(N3C[C@H](O)C[C@H]3C(=O)N(C)C)c3cc(Cl)ccc32)c(OC)c1	inactive
CC(=O)Oc1ccccc1C(=O)O	inactive
COc1ccc2c(c1)c(CC(=O)O)c(C)n2C(=O)c1ccc(Cl)cc1	inactive
Cc1ccc(C)c(C)c1	inactive
CN[C@H]1CC[C@@H](c2ccc(Cl)c(Cl)c2)c2ccc(S(N)(=O)=O)cc21	inactive

System: not listed separately
Experiment: CCTE_Simmons_MITO_basal_resp_rate: CCTE's HepG2 Seahorse XF Respirometric Screening Assay at Basal Respiratory State, Simmons Lab (AID 2284001; active = hit-call score of the fitted dose curve at least 0.9, where 1 is the maximum; inactive = score below 0.9)
Details: actives raise or lower the signal
Outline: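 HepG2 respirometry; 7-pt titration 125 nM–100 uM final; kinetic OCR at 6 min intervals for 72 min; n=3 biological, technical singles; DMSO baseline, gain or loss fit; fenpyroximate (decrease) and 2,4-DNP (increase) controls.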

Compound	AC50	outcome
CC(C)(C)c1cc(O)c(C(C)(C)C)cc1O	18.3 µM (active)	–
Cc1cccc(Nc2cc(Cl)nc(SCC(=O)O)n2)c1C	–	inactive
COc1ccc2c(c1)c(CC(=O)O)c(C)n2C(=O)c1ccc(Cl)cc1	13.4 µM (active)	–
CN[C@H]1CC[C@@H](c2ccc(Cl)c(Cl)c2)c2ccc(S(N)(=O)=O)cc21	25.6 µM (active)	–
